Reference: PubChem BioAssay AID1159606 (Sanford-Burnham Center for Chemical Genomics, 2016)
In all, about 360,000 compounds went through this assay and about 7,300 (2%) were called active. Rule as the data show it: active = inhibition above about 50%; inactive = the rest. The entries come from a sample that favours actives as a whole.

Test: inhibitors of TWEAK-Fn14 signaling, primary screen, luciferase reporter cells, uHTS (AID 1159606)
Settings: TWEAK-stimulated Fn14 reporter cells, luciferase luminescence, 8 h; at 10 µM; stronger effect = higher value

Compound	inhibition
C[C@@H]1C[C@@H]2O[C@H]2/C=C\C=C\C(=O)Cc2c(Cl)c(O)cc(O)c2C(=O)O1	90.7% (active)
COc1ccc(C(=O)/C=C/Nc2ccccn2)cc1	97.4% (active)
COc1ccc(C)cc1S(=O)(=O)N(CC(=O)Nc1cccc([N+](=O)[O-])c1)c1ccc(C)cc1	61.9% (active)
O=C(Nc1cccc(S(=O)(=O)Nc2ccc(Cl)cc2)c1)c1ccc2c(c1)OCCO2	78.2% (active)
CCOC(=O)CN(C)S(=O)(=O)c1ccc(-c2cc(C(=O)OC)sc2C(F)(F)F)cc1	0.95% (inactive)
CCCOc1ccccc1-c1nc(SCCC(=O)O)n[nH]1	-9.1% (inactive)
O=C(COc1cccc(F)c1)Oc1ccc(C(=O)c2ccccc2)cc1	10.4% (inactive)
CCc1nc2ccc(C(=O)Nc3cccc(OC)c3)cn2c1N(CCC(C)C)CCN(C)C	15.5% (inactive)
Cc1ccc(S(=O)(=O)n2oc(=O)c(C3CCCCC3)c2N)cc1	2.92% (inactive)
COc1ccc(C(O)c2nc(-c3ccc(OC)nc3)cs2)cc1 (centres undefined)	-2.94% (inactive)
O=C(CCN1CCc2ccccc2C(O)(c2ccccc2)C1)c1ccc2c(c1)OCCO2 (centres undefined)	60.1% (active)
CC(=O)c1ccc(S(=O)(=O)N(C)CCCC(=O)N(C)Cc2ccccc2F)cc1	13.5% (inactive)
CCOc1ccc(S(=O)(=O)NCC2CCCO2)cc1 (centres undefined)	-13.5% (inactive)
O=C1NC[C@H](Cc2ccc(O)cc2)N(C[C@@H]2CCCN2C[C@H](Cc2ccccc2)N2C[C@H](Cc3ccccc3)N(CC3CCCCC3)C(=O)C2=O)C1=O	-9.41% (inactive)
COc1cccc2c(O)cc(=O)n(C)c12	15.4% (inactive)
COc1ccc(C(=O)Nc2ccccc2C(=O)N/N=C/c2ccc(O)c(OC)c2)cc1	103% (active)
CC(C)c1ccccc1OCC(O)CN(CC(O)COc1cccc2ccccc12)C(C)C (centres undefined)	-15% (inactive)
CC1Cc2[nH][nH]c(=O)c2C(C2CC2)O1 (centres undefined)	4.07% (inactive)
COc1cc(N2C(=O)CSC2=S)cc(OC)c1OC	58.5% (active)
Cc1ccc(NC(=O)CSCC(=O)N2CCOCC2)cc1	-11.3% (inactive)

Compound	inhibition
COc1ccccc1-n1nnnc1S(=O)(=O)Cc1ccc(Cl)cc1	102% (active)
NC(=O)c1nnsc1-c1ccc(-c2snnc2C(N)=O)cc1	16.3% (inactive)
c1c2c(cc3sc(N4CCCCC4)nc13)OCCO2	98.9% (active)
CC(C)OC(=O)c1ccc(NCc2cc(O)ccc2O)cc1Cl	102% (active)
COCCCNC(=O)CC1C[C@H](C(=O)N2CCCCC2)[C@@]2(CCc3ccccc3)c3[nH]c4ccccc4c3CCN2C1=O (some centres undefined)	17.5% (inactive)
COc1cccc(-c2nc3nc(C)cc(C)n3c2NC2CCCCC2)c1	-20.7% (inactive)
CO/N=C(\N)c1ccc([N+](=O)[O-])cc1	0.74% (inactive)
CCOCCCNC(=O)C(NC(=O)CNC(=O)c1ccccc1)c1ccc(OC)cc1 (centres undefined)	-12.7% (inactive)
CC1(C(=O)NS(=O)(=O)c2ccccc2)CCN1C(=O)C/C=C/c1ccccc1 (centres undefined)	-7.09% (inactive)
Cc1ccc(-c2nc3c(Cl)cc(C(F)(F)F)cn3c2Cc2cccc(Cl)c2)cc1	25.6% (inactive)
COc1cc(NC(=S)N2CCCC(C)C2)c(OC)cc1Cl (centres undefined)	12.8% (inactive)
O=C1NC(c2ccncc2)Nc2sc3c(c21)CCCC3 (centres undefined)	-14.9% (inactive)
CCCCN1Cc2c(nc3cc(-c4ccccc4)[nH]n3c2=O)C1=O	1.25% (inactive)
NC(=O)c1ncn([C@@H]2O[C@H](CN=C3NS(=O)(=O)c4ccccc43)[C@@H](O)[C@H]2O)n1	-2.64% (inactive)
O=C1c2ccccc2C2=Nc3ccccc3SC(c3ccccc3F)C12 (centres undefined)	59.2% (active)
Cc1ccc(NC2CCCN(C(=O)CCC3(C)CC3)C2)cc1C (centres undefined)	-13.8% (inactive)
Cc1ccc(-c2nc3ccc(Cl)cn3c2Cc2ccccc2)cc1	-22% (inactive)
CCOC(=O)Cc1ncccc1C(=O)Nc1ccc(OC(F)(F)F)cc1	-7.78% (inactive)
COCCNc1nc(NCc2ccc(NC(C)=O)cc2)c2sccc2n1	-3.75% (inactive)
Cc1ccc(S(=O)(=O)N2CCN(C(=O)c3ccccc3-c3nc4ccccc4s3)CC2)c(C)c1	-40.8% (inactive)

Compound	inhibition
COc1ccc(-c2nn(C)c(=O)c3ccccc23)cc1CNC(=O)C1CCCCC1	-37.6% (inactive)
Cc1ccc(C)c(S(=O)(=O)N(C)c2ccc(OC(=O)C3CCN(C(=O)c4ccc(F)cc4)CC3)cc2)c1	-10.5% (inactive)
Cc1ccc2c(c1)NC(=O)[C@@]1(C)[C@@H](c3ccccc3)[C@H]3COc4ccc(Cl)cc4[C@@H]3N1C2=O	15.4% (inactive)
CN(/C(=N/S(=O)(=O)c1cccs1)c1ccccc1)c1ccc(O)cc1	7.69% (inactive)
CN(CC(=O)Nc1ccc(Cl)c(C(F)(F)F)c1)C(=O)CCC(=O)c1ccccc1	7.71% (inactive)
COCc1ccc(C(=O)NC2CC(C)(C)Cc3c2cnn3-c2ccc(C)cc2)o1 (centres undefined)	3.46% (inactive)
C[C@H]1[C@H]2c3nc4ccccc4n3C[C@H]1ON2C1CCCCC1	-8.66% (inactive)
COC(=O)c1onc(-c2c(OC)cc(OC)cc2OC)c1C(=O)OC	10.7% (inactive)
CCCCN(CC)C(=O)C1CCCN(S(=O)(=O)c2cccc3nsnc23)C1 (centres undefined)	-6.36% (inactive)
CN1CCN(c2ccc([N+](=O)[O-])c(Sc3nc4ccccc4[nH]3)c2)CC1	17% (inactive)
CC(C)(C)OC(=O)N/N=C/c1ccc(C(=O)O)cc1	-4.99% (inactive)
COc1ccc(C)cc1NC(=O)NCCCCc1ccccc1	-2.36% (inactive)
COc1ccccc1/C=C/C=N/n1c(-c2ccc(Cl)cc2Cl)n[nH]c1=S	-13.9% (inactive)
COCCCn1cc(CN2CC(N(C)C)CS2(=O)=O)nn1 (centres undefined)	20.9% (inactive)
CCOC(=O)[C@]12CCCC=C1N(Cc1ccc3c(c1)OCO3)C(=O)[C@H](CC(=O)NCc1cccs1)C2	15.5% (inactive)
O=C(Nc1cccc(-c2nnc(-c3ccccc3)o2)c1)C1CCCO1 (centres undefined)	10.7% (inactive)
CC(=O)c1ccc(N2CCN(CC(O)c3ccccc3)CC2)cc1 (centres undefined)	15.1% (inactive)
Clc1cccc(N=C2NN=C(c3ccc4c(c3)OCCO4)CS2)c1	84.4% (active)
COc1ccc2cc(CCl)c(Cl)nc2c1	3.18% (inactive)
